hgDAF12 agonist – H. glycines DAF-12 receptor agonists, primary screen, cell-based, luminescence, HEK293, GAL4 fusion, UAS-luciferase | Nuclear hormone receptor DAF-12 (Heterodera glycines), GAL4 fusion | HEK293 GAL4-hgDAF12 UAS-luciferase reporter, agonist luminescence; normalized to butyrate control | activation, % at 6.8 µM | 370,000 tested, 1.8% active | AID 687014, 2013;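 active means activation above a cutoff set at the mean of all screened compounds plus 3 SD, cut at about 10% in these data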;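 further: 0% = DMSO wells and 100% = sodium butyrate wells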
ssDAF12 agonist – S. stercoralis DAF-12 nuclear receptor activators, primary screen, cell-based, luminescence, HEK293, GRIP1 co-expression, lit1-tk-luc. HEK293 ssDAF-12/GRIP1 lit1-tk-luc reporter; % of 3 µM dafachronic acid response. 370,000 tested, 1% active. activation, % at 6.8 µM. AID 652126, 2013;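 active means activation above the mean over all tested compounds plus 3 SD, cut at about 0.9% in these data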;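 further: 0% = DMSO-only wells and 100% = 3 µM delta7-dafachronic acid wells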
Wee1 stabilizer – Wee1 degradation inhibitors, primary screen, cell-based, HeLa, Wee1K328M-luciferase, luminescence | Wee1-like protein kinase (Homo sapiens), P30291 | HeLa Luc-Wee1K328M stability; 100% = proteasome inhibitor MG132 effect | reporter increase, % at 5 µM | 220,000 tested, 1.2% active | AID 1321, 2008;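 active means activation above the mean of all tested compounds plus 3 SD, set per screening run, cut at about 8.8% in these data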;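 further: cells exposed to compound for 20 h before luminescence read; 0% = DMSO alone and 100% = MG132 at 30 µM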
Target sequence (P30291 whole entry K328M): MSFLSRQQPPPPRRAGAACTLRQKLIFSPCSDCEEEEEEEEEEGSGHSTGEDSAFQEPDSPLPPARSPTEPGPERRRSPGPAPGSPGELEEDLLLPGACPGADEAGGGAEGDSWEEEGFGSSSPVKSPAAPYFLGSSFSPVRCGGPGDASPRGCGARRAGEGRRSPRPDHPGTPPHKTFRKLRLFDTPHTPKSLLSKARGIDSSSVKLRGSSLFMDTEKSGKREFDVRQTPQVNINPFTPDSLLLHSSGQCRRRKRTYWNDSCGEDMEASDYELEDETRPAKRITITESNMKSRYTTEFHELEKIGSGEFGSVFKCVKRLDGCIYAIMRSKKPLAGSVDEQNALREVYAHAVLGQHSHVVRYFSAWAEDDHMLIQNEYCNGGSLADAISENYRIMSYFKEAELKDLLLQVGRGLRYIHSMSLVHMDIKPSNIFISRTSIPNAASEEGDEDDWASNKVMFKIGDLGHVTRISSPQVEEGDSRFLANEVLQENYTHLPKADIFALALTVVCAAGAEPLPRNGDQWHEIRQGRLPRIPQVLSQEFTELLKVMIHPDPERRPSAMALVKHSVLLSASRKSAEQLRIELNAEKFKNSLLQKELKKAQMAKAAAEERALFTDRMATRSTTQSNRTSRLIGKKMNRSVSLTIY
DAX1 inh-1 – DAX1 (NR0B1) inhibitors on StAR promoter, primary screen, cell-based, luminescence, SF-1 (NR5A1), full-length DAX-1; HEK293T StAR-luciferase reporter, SF-1/DAX-1 repression relief; inhibition, % at 6.8 µM; 370,000 tested, 1.1% active; AID 652010, 2013;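 active means inhibition above the mean over all tested compounds plus 3 SD, cut at about 3.6% in these data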;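 further: 0% = DAX-1 cells with DMSO and 100% = cells lacking DAX-1 with DMSO; higher inhibition means more luminescence from relief of DAX-1 repression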
hcDAF12 agonist – H. contortus DAF-12 nuclear receptor activators, primary screen, cell-based, luminescence, HEK293, lit1-tk-luc reporter | HEK293 hcDAF-12 lit1-tk-luc reporter; 0% DMSO, 100% Δ7-dafachronic acid | activation, % at 6.8 µM | 370,000 tested, 1.4% active | AID 652067, 2013;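 active means activation above the mean of all tested compounds plus 3 SD, cut at about 5.5% in these data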;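 further: 100% = response to 3 µM Δ7-dafachronic acid high control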
DAX1 inh-2 – DAX1 (NR0B1) inhibitors, primary screen, cell-based, HEK293, Gal4-DAX1, luciferase luminescence. AID 504766, 2011. HEK293 Gal4-DAX1 luciferase reporter. inhibition, % at 6.75 µM. 340,000 tested, 0.99% active;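 active means inhibition above the mean over all tested compounds plus 3 SD, cut at about 4.2% in these data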;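 further: 0% = DAX1-transfected cells with DMSO and 100% = empty-vector control cells with DMSO; inhibition shows as a rise in luminescence from relieved DAX1 repression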
Starred values were filed as active, the others as inactive; nt = not tested or not shown. Sampled rows, rich in hits. Any-hit rate of the full collection: about 4.6%.

SMILES	hgDAF12 agonist	ssDAF12 agonist	Wee1 stabilizer	DAX1 inh-1	hcDAF12 agonist	DAX1 inh-2
Cc1ccccc1Nc1nc(Cl)nc(NC(C)(C)C)n1	-4.6	-1.9	nt	-2.4	-0.3	-2.4
COCC1OC(OC(C)C(O)c2cnc3nc(N)[nH]c(=O)c3n2)C(O)C(OC)C1O (centres undefined)	-3.2	-1.4	nt	0.6	-0.7	nt
O=C(CSc1nnnn1C1CCCCC1)NCc1cccs1	6.6	-1.4	10.7*	0.6	-0.6	1.2
Cc1nc2nc(-c3ccc(Cl)cc3)nn2c(C)c1Cl	nt	nt	1.8	nt	nt	nt
CCCCCC(=O)N1C[C@@H](O)[C@H](n2cc(C3CC3)nn2)C[C@@H]1c1ccc(Cl)cc1	-1.4	-0.8	nt	0.1	0.4	4.6*
Cc1[nH]n(C(N)=S)c(=O)c1N=Nc1ccc(S(=O)(=O)N2CCCCCC2)cc1	-2.1	-1.2	1.4	-0.8	0.4	-1.0
C#CCNC(=O)C[C@H]1C[C@@]2(C(=O)OC)C(=C[C@H](C(C)(C)C)O[C@@H]2C)N(CCCCCCCC)C1=O	0.8	-0.9	nt	-1.0	-1.1	nt
O=C(N[C@@H](Cc1ccccc1)C(=O)N1CCN(S(=O)(=O)c2ccccc2F)CC1)c1ccco1	-2.2	-1.4	nt	-0.1	1.6	-0.3
Cc1ccc(NC(=O)Nc2ccc3c(c2)OCO3)c(Br)c1	2.4	-1.4	nt	2.1	0.3	0.3
CCOC(=O)c1nnsc1Nc1ccc(C)c(C)c1	3.0	-0.3	-1.2	0.5	1.7	4.3*
COc1ccc(NC(=O)COC(=O)c2cc(OC)c(OC)c(OC)c2)c([N+](=O)[O-])c1	0.5	-0.5	6.1	-0.2	0.1	-0.6
CC(=O)c1cc(-c2csc(C=O)c2)c(=O)n2c1CCC2	-2.8	-0.6	nt	0.1	-0.5	nt
CSc1snc(SCC(N)=O)c1C#N	11.8*	-1.5	-1.0	0.0	-1.2	-0.1
Cc1cc(NC(=O)c2ccc(Cl)cc2Cl)no1	11.9*	-0.3	nt	2.8	5.2	6.7*
S=C(Nc1ccccc1)Nc1ccc(Br)cc1	1.2	-1.3	2.2	-0.6	-1.4	5.7*
Cc1cc(C)c2oc(-c3ccc(C)c(NC(=S)NC(=O)/C=C/c4ccco4)c3)nc2c1	2.7	0.3	2.7	0.3	3.9	1.1
CCc1ccc(OCC(=O)N(C)C)c(Br)c1	0.6	-0.8	0.9	0.5	-1.9	5.5*
O=C(COC(=O)C1CCN(/C=C/C(=O)C(F)(F)F)CC1)Nc1cccc(F)c1	0.0	-0.3	-0.5	0.2	6.0*	0.9
COc1cccc(/C=N/n2nnnc2N)c1OCC#N	0.8	-0.7	nt	-0.3	-1.9	1.3
COc1ccccc1C(=O)NNC(=O)CN(C)S(=O)(=O)c1ccc(Cl)cc1	-2.5	-0.9	nt	-0.4	-0.2	1.1
CCN1CCN(CCCNC(=O)CCC(=O)N2CCOc3ccccc32)CC1	-3.4	-1.0	nt	1.2	5.7*	0.3
CCN(CC(=O)Nc1ccccc1C(F)(F)F)C(=O)c1ccc2c(=O)n3c(nc2c1)CCC3	2.0	-0.9	nt	-0.1	-2.2	-0.1
Cc1ccc(C(=O)C(C)[n+]2cccc(C(N)=O)c2)cc1 (centres undefined)	-3.4	-1.3	7.7	0.1	-0.8	7.1*
C[C@@H]1CCCCO[C@@H](CN(C)C(=O)Nc2ccc3c(c2)OCO3)[C@@H](C)CN([C@H](C)CO)C(=O)c2cc(N(C)C)ccc2O1	0.4	-1.2	nt	-0.4	-0.4	4.3*
COc1ccc(C2c3[nH]c4ccccc4c3CCN2Cc2ccoc2)c(F)c1 (centres undefined)	-4.8	-0.8	1.4	-0.6	2.6	-1.1
SMILES	hgDAF12 agonist	ssDAF12 agonist	Wee1 stabilizer	DAX1 inh-1	hcDAF12 agonist	DAX1 inh-2
Cc1cc(CN2CCCC(N3CCc4ccccc4C3)C2)cc(C)c1O (centres undefined)	10.8*	0.8	nt	0.1	5.3	0.9
CNC(=S)Nc1cccc(C(=O)O)c1	0.7	1.4*	-2.7	0.3	2.9	2.2
CC(=NN(Cc1ccccc1)c1ccccc1)c1ccccc1	2.3	-1.0	nt	0.1	0.6	4.5*
Cc1ccc(C2=CC(c3cccs3)n3nnnc3N2)cc1 (centres undefined)	1.8	1.0*	0.2	-0.3	3.5	1.1
COc1ccc(NC(=S)NCCc2ccc(S(N)(=O)=O)cc2)c(OC)c1	6.7	-1.0	2.2	0.2	0.3	-0.1
O=c1c(O)c(-c2ccc(O)c(O)c2)oc2cc(O)cc(O)c12	11.8*	-0.8	nt	1.5	-2.2	1.9
O=C(NN1C(=O)C2C3C=CC(C4CC34)C2C1=O)c1ccccc1Cl (centres undefined)	4.8	-0.8	-0.5	0.0	-1.8	5.1*
COc1cccc(C(=O)Nc2cccc3cccnc23)c1OC	nt	nt	nt	nt	nt	4.3*
N/C(=N\OC(=O)c1ccccc1)c1cccnc1	8.0	-0.1	4.0	2.1	1.0	1.1
O=C(/C=C/c1c(F)cccc1Cl)Nc1ncccn1	6.1	-0.3	4.8	2.1	5.0	4.6*
Cc1ccc(SCC(=O)NNC(=O)c2cncc(Br)c2)cc1	-0.9	-1.3	nt	-0.4	-0.9	5.9*
O=C(c1ccccc1)c1ccc2nc[nH]c2c1	6.7	0.5	4.3	1.1	6.3*	-0.2
CN1C2CCC1CC(NC(=O)CSc1ccc(C(C)(C)C)cc1)C2 (centres undefined)	-0.1	-1.6	9.6*	0.6	0.1	-0.2
O=C(Nc1ccc(CN2CCS(=O)(=O)CC2)cc1)c1ccc(F)cc1	-1.4	-1.3	9.7*	0.3	0.4	-0.5

From PubChem
